Data published in PubChem BioAssay AID463173 (ICCB-Longwood Screening Facility, Harvard Medical School, 2010).
Among all 52,000 compounds or so, about 1,700 (3.3%) were called active. The full list was thinned out, with actives kept by preference. Values without a mark were called inactive. No stated cut-off is given here; in the data, active means survival mostly below about 52% (no sharp cut-off); inactive means mostly above about 56%.

Test system: Wild type
Experiment: growth inhibition of S. aureus wild type versus tarO mutant, primary screen, teichoic acid synthesis inhibitors, RN4220, OD600 (AID 463173)
Details: S. aureus RN4220 wild type/DeltatarO growth, OD600, 18 h, stronger effect = lower value, screened at 18.75 µg/mL (by protocol)

Row | SMILES | survival
1 | O=C(Nc1nc2ccc(S(=O)(=O)N3CCCC3)cc2s1)c1cccc(F)c1 | 63%
2 | Cc1ccc(-c2nnn(CC(=O)N(Cc3ccccc3)C(C(=O)NC3CCCC3)c3ccco3)n2)cc1 (centres undefined) | 99%
3 | COC(=O)c1ccc(NC(=O)CCCC(=O)OCC(=O)c2ccc(Cl)cc2)cc1 | 87%
4 | CCC(=O)N1CCc2cc(S(=O)(=O)NC(Cc3ccccc3)C(=O)NCc3ccc(F)cc3)ccc21 (centres undefined) | 83%
5 | Cc1ccc(CN2CCC(CNc3ncnc4onc(-c5ccc(Cl)cc5)c34)CC2)cc1 | 77%
6 | CCc1nn(CC(=O)Nc2ccc(NC(C)=O)cc2)c(=O)c2cc3sccc3n12 | 86%
7 | COc1ccc(OC)c(CNCc2c(C(=O)O)n(Cc3cccc(F)c3)c3cc(OC)ccc23)c1 | -3% (active)
8 | CCOc1ccc(NC(=O)CSc2ncc3c(n2)-c2ccccc2N(Cc2ccccc2C)S3(=O)=O)cc1 | 63%
9 | CCc1ccc(NC(=O)CSc2nc3c(sc4ccccc43)c(=O)n2CCN(CC)CC)cc1 | 73%
10 | CCn1c(SCC(=O)Nc2ccccc2C(=O)OC)nc2ccsc2c1=O | 83%
11 | COc1ccc(-c2nc(SCC(=O)Nc3ccccc3)c(-c3ccc(F)cc3)[nH]2)cc1OC | 58%
12 | Cc1cccc(Cn2cccc2CNS(=O)(=O)c2ccccc2F)c1 | -4% (active)
13 | CC(C)c1ccccc1NC(=O)Cn1cnc2c1c(=O)n(C)c(=O)n2C | 93%
14 | CCOC(=O)c1ccc(NC(=O)CSc2nc(-c3cccs3)cc(C(F)(F)F)c2C#N)cc1 | 85%
15 | Cc1ccc(Cl)cc1N1CCN(C(=O)c2cc3c(=O)oc4ccccc4c3s2)CC1 | 71%
16 | O=C(CN1CCCN(Cc2ccc(F)cc2)S1(=O)=O)NCc1ccccc1Cl | 78%
17 | COc1cccc(C2=CC(c3cc(Br)ccc3F)n3nnnc3N2)c1 (centres undefined) | -4% (active)
18 | COCCCNC(=O)CSc1nc2c(sc3ccccc32)c(=O)n1CCc1ccccc1 | 64%
19 | Cc1ccc2nc(Cl)c3cc(C(=O)N4CCCCC4C)sc3c2c1 (centres undefined) | 21%
20 | COCc1nc2ccccc2n1Cc1cccc(C)c1 | 81%
21 | O=C(NCCc1ccccc1Cl)c1cc2ccccn2n1 | 140%
22 | CCc1ccc(C(=O)CC2(O)C(=O)N(Cc3ccc(C)cc3)c3ccccc32)cc1 (centres undefined) | 48%
23 | COc1ccc(CNC(=O)c2cccn2-c2nnc(N3CCCCC3)s2)c(OC)c1 | -2% (active)
24 | O=C(O)CCNc1ccc(Cl)cn1 | 86%
